Data reported in ChEMBL document CHEMBL1961873, “Compounds: GSK PKIS; Assays: Nanosyn kinase panel” (2012).

Columns and labels:
[1] = biological target: Serine/threonine-protein kinase MRCK alpha (Homo sapiens) (UniProt Q5VT25); conditions: at 0.1 µM
[2] = biological target: Serine/threonine-protein kinase MRCK alpha (Homo sapiens) (UniProt Q5VT25); conditions: at 1 µM
[3] = biological target: Serine/threonine-protein kinase MRCK beta (Homo sapiens) (UniProt Q9Y5S2); conditions: at 0.1 µM
[4] = biological target: Serine/threonine-protein kinase MRCK beta (Homo sapiens) (UniProt Q9Y5S2); conditions: at 1 µM
[5] = biological target: Ribosomal protein S6 kinase alpha-5 (Homo sapiens) (UniProt O75582); conditions: at 0.1 µM
Ribosomal protein S6 kinase alpha-5 (Homo sapiens), sequence (O75582 whole entry, looked up): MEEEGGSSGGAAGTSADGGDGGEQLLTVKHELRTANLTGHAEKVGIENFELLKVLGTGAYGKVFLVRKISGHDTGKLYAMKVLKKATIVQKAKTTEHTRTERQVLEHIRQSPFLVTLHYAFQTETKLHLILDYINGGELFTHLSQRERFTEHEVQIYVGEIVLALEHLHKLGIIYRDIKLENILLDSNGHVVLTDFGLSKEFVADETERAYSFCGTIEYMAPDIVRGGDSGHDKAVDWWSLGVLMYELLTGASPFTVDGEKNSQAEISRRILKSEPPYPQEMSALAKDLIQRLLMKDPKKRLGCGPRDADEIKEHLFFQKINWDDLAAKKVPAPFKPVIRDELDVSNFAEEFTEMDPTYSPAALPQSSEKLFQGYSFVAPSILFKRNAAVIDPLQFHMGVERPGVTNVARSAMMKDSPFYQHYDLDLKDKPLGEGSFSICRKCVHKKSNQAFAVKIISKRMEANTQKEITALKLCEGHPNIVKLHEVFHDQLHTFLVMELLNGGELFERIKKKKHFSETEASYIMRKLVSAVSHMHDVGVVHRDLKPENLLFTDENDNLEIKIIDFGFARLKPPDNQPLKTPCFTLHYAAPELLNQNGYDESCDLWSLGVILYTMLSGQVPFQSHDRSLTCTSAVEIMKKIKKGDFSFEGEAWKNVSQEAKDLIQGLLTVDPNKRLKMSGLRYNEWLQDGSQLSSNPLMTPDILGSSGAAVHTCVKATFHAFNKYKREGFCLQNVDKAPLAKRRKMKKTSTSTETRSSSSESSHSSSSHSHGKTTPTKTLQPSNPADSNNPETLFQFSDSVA

[6] = biological target: Ribosomal protein S6 kinase alpha-5 (Homo sapiens) (UniProt O75582); conditions: at 1 µM
[7] = biological target: Ribosomal protein S6 kinase alpha-4 (Homo sapiens) (UniProt O75676); conditions: at 0.1 µM
Ribosomal protein S6 kinase alpha-4 (Homo sapiens), sequence (O75676 whole entry, looked up): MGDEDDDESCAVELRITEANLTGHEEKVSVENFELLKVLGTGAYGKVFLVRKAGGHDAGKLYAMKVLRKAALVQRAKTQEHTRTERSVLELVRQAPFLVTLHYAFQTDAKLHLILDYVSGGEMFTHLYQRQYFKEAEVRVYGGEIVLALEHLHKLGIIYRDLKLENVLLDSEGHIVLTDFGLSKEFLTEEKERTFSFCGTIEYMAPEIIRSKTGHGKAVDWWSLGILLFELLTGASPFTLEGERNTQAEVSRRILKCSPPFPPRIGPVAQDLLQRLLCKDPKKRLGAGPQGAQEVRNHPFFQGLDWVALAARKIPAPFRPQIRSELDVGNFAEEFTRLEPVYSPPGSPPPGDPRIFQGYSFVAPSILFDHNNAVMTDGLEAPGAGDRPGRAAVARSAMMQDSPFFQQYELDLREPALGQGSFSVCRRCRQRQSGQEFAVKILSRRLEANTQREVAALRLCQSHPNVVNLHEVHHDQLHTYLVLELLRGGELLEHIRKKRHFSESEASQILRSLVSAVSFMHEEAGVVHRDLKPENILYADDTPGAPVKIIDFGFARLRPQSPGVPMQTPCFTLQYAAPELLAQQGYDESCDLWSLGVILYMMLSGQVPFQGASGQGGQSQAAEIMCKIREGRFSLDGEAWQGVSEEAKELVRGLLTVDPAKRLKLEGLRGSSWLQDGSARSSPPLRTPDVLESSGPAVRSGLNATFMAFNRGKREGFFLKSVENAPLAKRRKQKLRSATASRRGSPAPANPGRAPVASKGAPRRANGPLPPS

[8] = biological target: Ribosomal protein S6 kinase alpha-4 (Homo sapiens) (UniProt O75676); conditions: at 1 µM
[9] = biological target: Ribosomal protein S6 kinase beta-1 (Homo sapiens) (UniProt P23443); conditions: at 0.1 µM
Ribosomal protein S6 kinase beta-1 (Homo sapiens), sequence (P23443 whole entry, looked up): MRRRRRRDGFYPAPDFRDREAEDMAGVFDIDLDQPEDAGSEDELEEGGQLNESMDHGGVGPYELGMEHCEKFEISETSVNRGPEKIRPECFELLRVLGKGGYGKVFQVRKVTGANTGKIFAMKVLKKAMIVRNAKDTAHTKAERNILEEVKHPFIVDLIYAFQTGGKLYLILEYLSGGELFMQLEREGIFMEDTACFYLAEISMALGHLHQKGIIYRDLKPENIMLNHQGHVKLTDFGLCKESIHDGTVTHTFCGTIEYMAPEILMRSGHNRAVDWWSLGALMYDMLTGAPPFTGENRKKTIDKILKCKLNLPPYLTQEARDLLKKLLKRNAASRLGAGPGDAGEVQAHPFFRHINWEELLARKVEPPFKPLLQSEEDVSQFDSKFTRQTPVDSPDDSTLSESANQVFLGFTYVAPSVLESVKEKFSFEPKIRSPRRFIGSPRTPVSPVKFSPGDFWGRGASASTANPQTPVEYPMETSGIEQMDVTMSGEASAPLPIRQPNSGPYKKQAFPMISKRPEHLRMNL

[10] = biological target: Ribosomal protein S6 kinase beta-1 (Homo sapiens) (UniProt P23443); conditions: at 1 µM

Serine/threonine-protein kinase MRCK beta (Homo sapiens), sequence (Q9Y5S2 whole entry): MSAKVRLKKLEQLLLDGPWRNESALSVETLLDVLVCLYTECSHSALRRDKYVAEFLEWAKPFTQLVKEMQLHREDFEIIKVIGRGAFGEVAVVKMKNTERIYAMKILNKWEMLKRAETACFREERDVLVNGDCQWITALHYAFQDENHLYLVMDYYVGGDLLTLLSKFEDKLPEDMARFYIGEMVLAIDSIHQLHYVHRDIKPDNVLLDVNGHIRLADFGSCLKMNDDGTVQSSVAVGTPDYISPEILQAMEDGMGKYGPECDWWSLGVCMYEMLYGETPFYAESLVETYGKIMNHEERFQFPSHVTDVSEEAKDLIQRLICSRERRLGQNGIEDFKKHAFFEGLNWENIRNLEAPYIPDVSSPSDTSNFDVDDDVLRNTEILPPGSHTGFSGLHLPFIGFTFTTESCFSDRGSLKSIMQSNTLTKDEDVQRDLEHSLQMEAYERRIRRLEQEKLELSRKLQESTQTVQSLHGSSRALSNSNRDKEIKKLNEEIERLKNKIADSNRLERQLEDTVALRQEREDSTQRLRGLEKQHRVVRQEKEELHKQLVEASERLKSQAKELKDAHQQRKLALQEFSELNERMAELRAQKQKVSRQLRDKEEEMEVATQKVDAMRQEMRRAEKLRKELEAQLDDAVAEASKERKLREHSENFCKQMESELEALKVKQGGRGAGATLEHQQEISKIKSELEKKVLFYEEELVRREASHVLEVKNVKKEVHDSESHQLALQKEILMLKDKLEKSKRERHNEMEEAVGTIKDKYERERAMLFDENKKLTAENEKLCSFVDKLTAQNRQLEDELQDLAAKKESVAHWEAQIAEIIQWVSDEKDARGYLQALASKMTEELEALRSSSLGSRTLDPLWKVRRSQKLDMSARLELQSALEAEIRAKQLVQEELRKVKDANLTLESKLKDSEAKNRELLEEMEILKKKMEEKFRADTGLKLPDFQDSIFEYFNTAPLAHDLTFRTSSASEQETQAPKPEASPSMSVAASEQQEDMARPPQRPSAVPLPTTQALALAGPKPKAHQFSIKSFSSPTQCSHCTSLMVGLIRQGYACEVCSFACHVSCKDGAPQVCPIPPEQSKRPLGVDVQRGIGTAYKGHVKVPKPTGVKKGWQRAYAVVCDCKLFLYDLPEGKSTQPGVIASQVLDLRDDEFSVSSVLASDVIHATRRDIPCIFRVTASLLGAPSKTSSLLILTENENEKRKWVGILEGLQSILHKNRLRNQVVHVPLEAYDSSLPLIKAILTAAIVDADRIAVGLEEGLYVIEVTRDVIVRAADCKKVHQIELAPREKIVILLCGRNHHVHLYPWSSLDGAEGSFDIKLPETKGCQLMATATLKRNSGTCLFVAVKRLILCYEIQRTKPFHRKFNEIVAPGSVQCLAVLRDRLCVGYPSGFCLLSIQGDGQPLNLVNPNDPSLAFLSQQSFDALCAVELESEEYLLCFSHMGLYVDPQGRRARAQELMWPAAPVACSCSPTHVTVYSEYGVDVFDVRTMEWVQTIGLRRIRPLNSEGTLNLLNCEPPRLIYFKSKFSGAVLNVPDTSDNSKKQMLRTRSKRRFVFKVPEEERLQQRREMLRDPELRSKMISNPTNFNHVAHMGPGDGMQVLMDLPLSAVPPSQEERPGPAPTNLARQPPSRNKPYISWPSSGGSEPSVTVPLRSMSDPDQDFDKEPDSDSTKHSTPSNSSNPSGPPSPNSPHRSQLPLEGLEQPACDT

Compound | inhibition [1] [%] | inhibition [2] [%] | inhibition [3] [%] | inhibition [4] [%] | inhibition [5] [%] | inhibition [6] [%] | inhibition [7] [%] | inhibition [8] [%] | inhibition [9] [%] | inhibition [10] [%]
CCn1c(-c2nonc2N)nc2c(C#CC(C)(C)O)nc(OC[C@@H](N)c3ccccc3)cc21 | 12 | 48.2 | 11.1 | 48.5 | -5.71 | 8.99 | 1.92 | 19.7 | 5.44 | 36
CCn1c(-c2nonc2N)nc2cnc(Oc3cccc(NC(=O)c4ccc(OCCN5CCOCC5)cc4)c3)cc21 | 6.6 | 42.3 | 17.8 | 59 | 66.8 | 78.1 | 56.7 | 76.7 | 84.6 | 93
Nc1ncnc2occ(-c3ccc(NC(=O)Nc4cccc(C(F)(F)F)c4)cc3)c12 | -3.03 | 0.21 | 0.84 | 1.21 | 6.35 | 19.5 | 3.31 | 20.8 | 21 | 73.5
CC1=C(C(=O)Nc2ccc3[nH]ncc3c2)C(c2ccc(Cl)c(Cl)c2)CC(=O)N1 (stereo not given) | 1.51 | 20.1 | 5.81 | 35 | 10.3 | 46.4 | 7.4 | 39.1 | 3.83 | 25.2
Cc1cc(O)cc(C)c1/C=C/c1cncc(-c2nn[nH]n2)c1 | -0.28 | -0.43 | 0.47 | 0.57 | 3.79 | 1.87 | 1.46 | 2.78 | 1.11 | 1.97
Cc1ccc(C(=O)NC2CCCCC2)cc1-c1ccc(C(=O)NCC2CC2)cc1 | 1.04 | 0.21 | 1.37 | 1.51 | 2.76 | 3.23 | 1.19 | 2.43 | -0.26 | 0.99
COc1ccc(COc2ccc(Cc3cnc(N)nc3N)cc2OC)cc1 | 1.99 | -0.63 | 3.11 | 3.93 | 8.75 | 5.97 | 1.99 | 1.84 | 1.54 | 0.73
COc1ccc2cc(-c3c(-c4ccncc4)nc(-c4ccc([S+](C)[O-])cc4)n3C)ccc2c1 (stereo not given) | 0.19 | 1.36 | 0.92 | 1.62 | 3.04 | 1.94 | 1.31 | 4.13 | 2.56 | 2.88
Nc1nc(-c2ccc3c(c2)C(=Cc2cc(Br)c(O)c(Br)c2)C(=O)N3)cs1 | -0.3 | -1.5 | 0.42 | 0.83 | -1.16 | 0.13 | -1.47 | -0.48 | -1.65 | 1.12
CCn1c(-c2nonc2N)nc2c(C#CC(C)(C)O)nc(CN3CCCC3)cc21 | 2.53 | 0.11 | 1.98 | 4.91 | 0.29 | 3.07 | 2 | 6.06 | 0.33 | 1.37
c1cnn2ncc(-c3ccnc(Nc4ccc5c(c4)OCCO5)n3)c2c1 | -0.46 | 0.87 | 1.21 | 1.8 | 4.5 | 6.82 | 2.97 | 6.51 | 1.67 | 5.63
N#Cc1c(NC(=O)c2cccc3ccccc23)sc2c1CCCC2 | -0.22 | -0.12 | 0.93 | 1.57 | 7.78 | 6.93 | 1.95 | 2.56 | 1.14 | 2.63
O=C1NC(=O)C(c2ccc(Cl)cc2)=C1Nc1ccc(Cl)c(C(=O)O)c1 | -0.29 | -0.46 | 0.31 | -0.42 | -1.75 | -1.95 | -2.17 | -1.54 | -1.54 | -1.25
[O-][S+]1CCN(Cc2ccc(-c3ccc4ncnc(Nc5ccc(OCc6ccccc6)c(F)c5)c4c3)o2)CC1 | 0.13 | -0.47 | -0.5 | 0.8 | 1.59 | 1.41 | -0.07 | 2.42 | 0.52 | 0.86
NCc1ccc(-c2nc(-c3ccc(Cl)c(O)c3)c(-c3ccncc3)[nH]2)cc1 | 0.67 | -0.06 | -1.19 | 1.3 | 0.16 | 2.56 | -0.59 | 2.82 | 0.03 | 0.71
COc1ccccc1Nc1ncc(-c2ccccc2)o1 | -5.48 | -2.78 | 0.73 | 0.66 | -3.3 | -5.77 | 4.65 | 2.42 | 1.36 | 2.44
CS(=O)(=O)CCNCc1ccc(-c2ccc3ncnc(Nc4ccc(OCc5cccc(F)c5)c(C(F)(F)F)c4)c3c2)o1 | -0.31 | 1.73 | -0.15 | 0.67 | 9.28 | 8.53 | 2.67 | 2.44 | 1.58 | 2.22

Compound | inhibition [1] [%] | inhibition [2] [%] | inhibition [3] [%] | inhibition [4] [%] | inhibition [5] [%] | inhibition [6] [%] | inhibition [7] [%] | inhibition [8] [%] | inhibition [9] [%] | inhibition [10] [%]
COc1cc2ncn(-c3cc(O[C@H](C)c4ccccc4Cl)c(C(N)=O)s3)c2cc1OC | 1.89 | 5.55 | 0.35 | 1.02 | -1.18 | 3.73 | 4.32 | 13.8 | 1.42 | 4.7
CC(=O)Nc1cccc(C#Cc2cncnc2Nc2ccc(OCc3cccc(F)c3)c(Cl)c2)n1 | 2.04 | 4.47 | 0.72 | 3.16 | 8.63 | 10.1 | 2.79 | 4.81 | 0.05 | 0.93
Nc1ncnc2occ(-c3ccc(NC(=O)Nc4cc(C(F)(F)F)cc(C(F)(F)F)c4)cc3)c12 | -0.38 | -1.97 | 0.11 | 1.52 | 3.6 | 25.2 | -0.06 | 20.1 | 17 | 65.8
Cc1nn(C)c2cc(N(C)c3ccnc(Nc4cccc(S(N)(=O)=O)c4)n3)ccc12 | -1.1 | 2.42 | 1.01 | 3.81 | 10.5 | 11.1 | 4.88 | 6.94 | 2.3 | 2.85
NS(=O)(=O)c1cccc(-c2ccc3c(NC(=O)C4CC4)n[nH]c3c2)c1 | 0.11 | -0.38 | 0.03 | 2.23 | -0.03 | 1.96 | -0.84 | 0.37 | -1.3 | 0.07
CCn1c(-c2nonc2N)nc2ccncc21 | 1.72 | 1.13 | 0.86 | 0.41 | 1.63 | 2.9 | 0.33 | 2.82 | 1.28 | 3.8
COc1cc(C=NNc2ncnc3c2cnn3-c2ccccc2)ccc1O | 0.09 | 3.38 | 1.02 | 2.48 | -3.81 | -1.13 | 1.6 | 4.55 | 2.72 | 10.3
CC1=C(C(=O)Nc2ccc3[nH]ncc3c2)C(c2ccc(F)cc2)NC(=O)N1 (stereo not given) | 2.04 | 12.4 | 5.57 | 29.9 | 8.51 | 34.2 | 3.34 | 16.7 | 1.64 | 13.8
COC(=O)Nc1nc2cc(Oc3cccc(NC(=O)Nc4cc(C(F)(F)F)ccc4F)c3)ccc2[nH]1 | 0.87 | 0.69 | -0.19 | 2.03 | 0.09 | 1.11 | -0.69 | 1.7 | -0.07 | 1.88
CC1=C(C(=O)Nc2ccc3[nH]ncc3c2)C(c2ccc3ccccc3c2)CC(=O)N1 (stereo not given) | 3.1 | 22.7 | 5.85 | 37.9 | 10.7 | 47.6 | 6.16 | 34.1 | 2.41 | 21.4
COC(=O)Nc1nc2cc(Oc3ccc(NC(=O)Nc4cccc(C(=O)O)c4)cc3)ccc2[nH]1 | 1.42 | 1.5 | -0.52 | -1.21 | -0.25 | 1.28 | 1.24 | 2.84 | 0.88 | 0.91
CC(C)=Cc1cccc2c1/C(=N/Nc1ccc(S(N)(=O)=O)cc1)C(=O)N2 | 1.91 | 3.43 | -0.74 | 0.5 | 7.7 | 11.4 | 2.65 | 15.9 | 1.06 | 5.23
NC(=O)c1cccc(Nc2nccc(Nc3cccc4[nH]ncc34)n2)c1 | -0.16 | 2.18 | 0.71 | 3.5 | -3.36 | 2.78 | -1.85 | 1.24 | -1.61 | 4.1
CCCN1CCC(Oc2cc(Nc3nc(Nc4cccc(F)c4C(N)=O)c4cc[nH]c4n3)c(OC)cc2Cl)CC1 | 0.81 | -1.24 | 1.36 | 2.2 | 1.01 | 3.87 | 1.03 | 1.99 | -0.03 | 1.36
CCn1c(-c2nonc2N)nc2cncc(C(=O)N3CC[C@H](N)C3)c21 | 14.5 | 68.7 | 23.1 | 67.2 | 67.9 | 81.4 | 44.5 | 74.3 | 32.9 | 80.3
COc1cccc(-n2ncc3c(N/N=C/c4cccc(F)c4)ncnc32)c1 | 0.1 | -0.68 | 1.2 | 0.38 | 0.41 | -0.25 | 2.4 | 2.89 | 0.65 | 2.01
COc1ccc(-c2coc3ncnc(N)c23)cc1 | 0.52 | -0.11 | 1.16 | 1.93 | 9.6 | 8.17 | 1.64 | 3.84 | 1.77 | 2.26
